# Active and inactive are the calls of the source. Calls follow the shape of the dose curve; as a rule, active = well fitted cell-killing curve with a large enough effect in the repeat runs; inconclusive = weak or mixed curves, or effect the other way; inactive = flat fitted curve, though single readings scatter.
# Assay: qHTS assay to identify small molecule HDAC inhibitors - cell viability counter screen (AID 1259365); also: nearly all actives have a fitted effect of over 50% in size
# Details: HCT-116 viability, CellTiter-Glo ATP luminescence, 2 h; series mostly up to 92.4 µM; activity change, negative = cytotoxicity: at the top concentration
# Procedure, shortened: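 To flag cytotoxic hits, 1,500 wild-type HCT-116 cells per well, plated the day before, receive test compounds for 2hr at 37 C before CellTiter-Glo reagent and a luminescence read.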
# % is scaled to controls: 0 for no effect and ±100 for the full control effect.
row,Structure (SMILES),"activity change, negative = cytotoxicity"
1,N#CC1(N)CCCCC1,-3.31% (inactive)
2,CC(C)(C)c1ccc(C(=O)CCCCl)cc1,-6.73% [at 42.5 µM] (inactive)
3,CN(C)CCCN(C)C,1.58% [at 8.39 µM] (inactive)
4,CCCCC(CC)COC(=O)CC#N (stereo not given),-3.1% (inactive)
5,COc1ccc(Cl)cc1C,-0.144% (inactive)
6,Cc1cc(O)c(Cl)cc1C,3.9% (inactive)
7,CN(C)c1ccncc1,1.91% (inactive)
8,CC(C)(C)c1ccc(N)cc1,-8.69% (inactive)
9,CCCCCCCC(=O)N(C)C,-0.994% (inactive)
10,CCN1CCN(C(=O)N[C@@H](C(=O)N[C@@H]2C(=O)N3[C@@H]2SC(C)(C)[C@H]3C(=O)O)c2ccccc2)C(=O)C1=O,-0.141% [at 42.5 µM] (inactive)
11,Cc1ccccc1OCC(=O)O,-0.001% (inactive)
12,CC[N+](C)(CC)CC,-0.398% (inactive)
13,CCCCS,4.31% (inactive)
14,CCC(C)c1nccnc1OC (stereo not given),0.0566% (inactive)
15,CC1(C)S[C@@H]2[C@H](NC(=O)Cc3ccccc3)C(=O)N2[C@H]1C(=O)O (tested in a mixture with another compound),2.87% [at 42.5 µM] (inactive)
16,C=COCCCCO,3.17% (inactive)
17,CCOC(=O)CC(C(C)=O)C(C)=O,0.162% (inactive)
18,C=CCN(CC=C)CC=C,0.244% (inactive)
19,CC(C)(C)OC=O,-2.22% (inactive)
20,COc1ccccc1N1CCN(CC(O)COc2cc(OC)c(OC)c(OC)c2)CC1 (stereo not given),0.944% [at 42.5 µM] (inactive)
21,C/C=C(\C)C=O,3.05% (inactive)
22,CNC(C)=O,2.2% (inactive)
23,O=Cc1ccccc1S(=O)(=O)O,-0.122% (inactive)
24,CCCCCCCCCCCCCCBr,5.64% (inactive)
25,C[C@@H]1NC(=O)[C@@H](N)CNC(=O)[C@H](C2CCNC(N)=N2)NC(=O)/C(=C/NC(N)=O)NC(=O)[C@H](CNC(=O)C[C@@H](N)CCCN)NC1=O (stereo not given in full),-0.0427% [at 0.349 µM] (inactive)
